# Values joined by “and” are separate entries in the source; they are usually repeats but may differ in a detail not shown here. Equal entries are not always repeated. Records with an inconclusive call do not appear. Active and inactive are the calls of the source. Calls come from the whole dose curve; as a rule, active = well fitted curve in the direction sought with a large enough effect; inconclusive = small, poorly fitted or top-dose-only effect, or another doubt; inactive = no such curve, though single readings can be large; an effect the other way counts as inactive or inconclusive.
# Target: Peroxisome proliferator-activated receptor alpha (Homo sapiens) (UniProt Q07869)
# Sequence (Q07869 whole entry, looked up): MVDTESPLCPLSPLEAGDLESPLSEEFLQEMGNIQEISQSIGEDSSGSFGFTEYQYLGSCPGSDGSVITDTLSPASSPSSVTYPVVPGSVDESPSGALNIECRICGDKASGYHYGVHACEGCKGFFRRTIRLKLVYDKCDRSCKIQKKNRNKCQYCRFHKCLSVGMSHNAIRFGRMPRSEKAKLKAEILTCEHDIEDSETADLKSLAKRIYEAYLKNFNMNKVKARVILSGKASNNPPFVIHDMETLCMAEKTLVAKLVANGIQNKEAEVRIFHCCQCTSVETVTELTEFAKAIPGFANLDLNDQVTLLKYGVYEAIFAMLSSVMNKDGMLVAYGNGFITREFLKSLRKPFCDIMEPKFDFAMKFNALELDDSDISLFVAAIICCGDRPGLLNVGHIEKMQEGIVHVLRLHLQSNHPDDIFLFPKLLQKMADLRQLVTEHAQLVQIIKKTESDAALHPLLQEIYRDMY
# Experiment: qHTS assay for small molecule agonists of the peroxisome proliferator-activated receptor alpha (PPARalpha) signaling pathway (AID 651778); note: % of control where 0% means no effect
# Conditions: PathHunter PPARalpha complementation, chemiluminescence, 6 h; max response: stronger effect = higher value
# Outline: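 Cells plated at 2,000/well and held overnight at 37 C, 5% CO2, then compound added by pin tool for 6 hr; after PathHunter detection reagent and 60 min at room temperature, chemiluminescence from enzyme complementation was read.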
row,SMILES,max response
1,COc1ccc(C(c2ccc(OC)cc2)C(Cl)(Cl)Cl)cc1,12.2% (inactive) and 6.03% (inactive) and 0.144% (inactive)
2,O=C(O)COc1nc(Cl)c(Cl)cc1Cl,-3.53% (inactive)
3,O=C(O)COc1ccccc1,-1.23% (inactive)
4,O=[N+]([O-])c1c(Cl)c(Cl)cc(Cl)c1Cl,0.293% (inactive)
5,Nc1ccc(Cl)cc1,8.91% (inactive)
6,COc1nn(CSP(=S)(OC)OC)c(=O)s1,-1.93% (inactive)
7,ClC1=C(Cl)[C@]2(Cl)[C@@H]3[C@@H]4C[C@@H]([C@H]5O[C@@H]45)[C@@H]3[C@@]1(Cl)C2(Cl)Cl,12.3% (inactive)
8,O=S(=O)(c1ccc(Cl)cc1)c1ccc(Cl)cc1,2.6% (inactive) and -3.68% (inactive) and -3.44% (inactive)
9,c1cc2ccc3cccc4ccc(c1)c2c34,-3.14% (inactive) and -4.98% (inactive)
10,OCCCBr,-3.35% (inactive)
11,O=S(=O)(O)C(F)(F)C(F)(F)C(F)(F)C(F)(F)F,5.33% (inactive) and 1.27% (inactive)
12,CN(C)NC(=O)CCC(=O)O,0.401% (inactive) and -4.12% (inactive)
13,Nc1ccc([N+](=O)[O-])cc1,-2.66% (inactive)
14,CCOP(=O)(NC(C)C)Oc1ccc(SC)c(C)c1 (stereo not drawn),2.22% (inactive) and -0.0211% (inactive)
15,Nc1ccc(Cl)cc1N,-5.6% (inactive) and -0.828% (inactive)
16,CCCCCCCCc1ccc(O)cc1,18.3% (inactive) and 5.8% (inactive)

row,SMILES,max response
1,O=C(Nc1ccccc1-c1ccc(Cl)cc1)c1cccnc1Cl,0.0876% (inactive)
2,Cc1cc(O)ccc1Cl,-2.23% (inactive)
3,C1CCC(NC2CCCCC2)CC1,0.749% (inactive) and -0.258% (inactive) and -1.01% (inactive)
4,CCO/N=C(\CC)C1=C(O)CC(c2c(C)cc(C)cc2C)CC1=O (stereo not drawn),-0.461% (inactive)
5,C=CC(=O)NCNC(=O)C=C,-3.68% (inactive) and -5.17% (inactive)
6,CC(C)Oc1cccc(NC(=O)c2ccccc2C(F)(F)F)c1,3.69% (inactive)
7,Clc1cnc(Oc2ccc(Oc3ncc(Cl)cc3Cl)cc2)c(Cl)c1,2.8% (inactive)
8,CC(C)(C)C(O)C(Oc1ccc(Cl)cc1)n1cncn1 (stereo not drawn),-0.528% (inactive)
9,COC(C)(C)CCCC(C)C/C=C/C(C)=C/C(=O)OC(C)C (stereo not drawn),3.83% (inactive) and 3.99% (inactive)
10,C=CCC1=C(C)C(OC(=O)C2C(C=C(C)C)C2(C)C)CC1=O (stereo not drawn),4.18% (inactive)
11,O=[N+]([O-])c1cc([N+](=O)[O-])c2ccccc2c1,-4.32% (inactive)
12,CS(=O)(=O)c1ccc(C(=O)C2C(=O)CCCC2=O)c([N+](=O)[O-])c1,-3.08% (inactive)
13,O=[N+]([O-])c1c2ccccc2cc2ccccc12,5.89% (inactive)
14,CC(C)(O)C(=O)Nc1ccc([N+](=O)[O-])c(C(F)(F)F)c1,-1.76% (inactive)
15,CCCCC(CC)COC(=O)c1ccccc1C(=O)OCC(CC)CCCC (stereo not drawn),-1.13% (inactive) and 3.57% (inactive)
16,CCCCOC(=O)c1ccccc1C(=O)OCc1ccccc1,-3.94% (inactive) and -0.0123% (inactive)

# Target: Nuclear receptor ROR-gamma (Homo sapiens) (UniProt P51449)
# Sequence (P51449 whole entry, looked up): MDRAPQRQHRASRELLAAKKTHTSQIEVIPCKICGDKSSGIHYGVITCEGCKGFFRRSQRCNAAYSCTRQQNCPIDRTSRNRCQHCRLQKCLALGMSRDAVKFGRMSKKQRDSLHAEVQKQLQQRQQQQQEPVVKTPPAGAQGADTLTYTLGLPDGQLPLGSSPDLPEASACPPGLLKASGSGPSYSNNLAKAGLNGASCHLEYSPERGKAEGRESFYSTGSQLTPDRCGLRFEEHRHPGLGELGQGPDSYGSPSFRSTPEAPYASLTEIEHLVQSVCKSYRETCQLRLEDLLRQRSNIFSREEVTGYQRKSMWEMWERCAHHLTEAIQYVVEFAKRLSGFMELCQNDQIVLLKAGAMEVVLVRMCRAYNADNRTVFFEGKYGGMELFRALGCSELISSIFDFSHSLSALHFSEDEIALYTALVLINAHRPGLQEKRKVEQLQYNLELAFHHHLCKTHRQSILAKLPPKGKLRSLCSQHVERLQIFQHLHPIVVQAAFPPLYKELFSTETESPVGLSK
# Experiment: qHTS assay for small molecule antagonists of the retinoid-related orphan receptor gamma (ROR-gamma) signaling pathway (AID 651802); note: nearly all actives have a fitted effect of over 60% in size; note: potency is the fitted concentration of half-maximal effect
# Conditions: ROR-gamma antagonist cell reporter assay; series mostly up to 92.2 µM
# Outline: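 CHO cells with TET-inducible ROR-gamma and RORE-luciferase reporter, dosed then doxycycline-induced. After 16 h at 37C, One-Glo luminescence read; decreased signal indicates antagonism.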
row,SMILES,Potency
1,COc1ccc(C(c2ccc(OC)cc2)C(Cl)(Cl)Cl)cc1,26.6 µM (active)
2,O=[N+]([O-])c1c(Cl)c(Cl)cc(Cl)c1Cl,inactive
3,Nc1ccc(Cl)cc1,inactive
4,O=S(=O)(c1ccc(Cl)cc1)c1ccc(Cl)cc1,inactive
5,c1cc2ccc3cccc4ccc(c1)c2c34,inactive
6,OCCCBr,inactive
7,CN(C)NC(=O)CCC(=O)O,inactive
8,Nc1ccc([N+](=O)[O-])cc1,inactive
9,CCOP(=O)(NC(C)C)Oc1ccc(SC)c(C)c1 (stereo not drawn),inactive
10,Nc1ccc(Cl)cc1N,inactive
11,CCCCCCCCc1ccc(O)cc1,inactive
12,C1CCC(NC2CCCCC2)CC1,inactive
13,COC(C)(C)CCCC(C)C/C=C/C(C)=C/C(=O)OC(C)C (stereo not drawn),inactive
14,O=[N+]([O-])c1cc([N+](=O)[O-])c2ccccc2c1,inactive
15,O=[N+]([O-])c1c2ccccc2cc2ccccc12,inactive
16,CCCCOC(=O)c1ccccc1C(=O)OCc1ccccc1,inactive

# Source: PubChem BioAssay (NCATS)
